About 79,000 compounds went through this panel and 15% of them were active in at least one assay; those are over-represented in the sample as a whole. Values without a mark were called inactive. Active and inactive are the calls of the source. Cut-off read from the data, not from the text of the source: active = growth inhibition above about 70%; inactive = the rest.
How the values were obtained:
[1] = NCI Yeast Anticancer Drug Screen. Data for the rad50 strain (AID 155);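 note: 0% = growth of vehicle-only cultures of the same strain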; conditions: S. cerevisiae rad50 strain growth inhibition, stronger effect = higher value
In short: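 Genetically altered yeast (DNA repair pathway); compound treatment; growth inhibition vs vehicle ctrl.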

[2] = NCI Yeast Anticancer Drug Screen. Data for the mec2-1 strain (AID 157); conditions: S. cerevisiae mec2-1 strain, stronger effect = higher value
In short: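 Growth inhibition is read against vehicle-treated controls after compound exposure of the mec2-1 yeast strain, which is defective in DNA damage repair or cell cycle control.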

[3] = NCI Yeast Anticancer Drug Screen. Data for the sgs1 mgt1 strain (AID 161);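 note: 0% = growth of cultures given vehicle only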; conditions: S. cerevisiae sgs1 mgt1 strain, stronger effect = higher value
In short: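 Compounds are added to genetically altered yeast, and growth is compared with cultures given vehicle alone to give percent inhibition.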

[4] = NCI Yeast Anticancer Drug Screen. Data for the cln2 rad14 strain (AID 165);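 note: 0% = growth equal to vehicle treated cultures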; conditions: S. cerevisiae cln2 rad14 strain, stronger effect = higher value
In short: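 Growth inhibition, relative to vehicle-treated controls, is the read-out. The test organism is a yeast strain with defined genetic alterations, cln2 rad14.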

[5] = NCI Yeast Anticancer Drug Screen. Data for the bub3 strain (AID 167); conditions: S. cerevisiae bub3 mutant strain, stronger effect = higher value
In short: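 Yeast carrying a defined mutation is treated with each compound, and growth is compared with that of vehicle-exposed cells to give inhibition.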

[6] = NCI Yeast Anticancer Drug Screen. Data for the mlh1 rad18 strain (AID 175); conditions: S. cerevisiae mlh1 rad18 strain growth inhibition, stronger effect = higher value
In short: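 Cells of a genetically altered yeast strain, deficient in DNA damage repair, were treated with compound. Their growth was then compared with that of vehicle-treated cultures to give inhibition.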

[7] = at 5.0 µM (retest, dose inferred, filed as 0.5)
[8] = at 50.0 µM (retest, dose inferred, filed as 5.0)

For `CC(C)c1ccccc1OP(=S)(S)Oc1ccccc1C(C)C`, the growth inhibition [1, 7] was 4%, the growth inhibition [1, 8] was 38% and the growth inhibition ([1]; at 50.0 µM) was 82.8% (active). For the same compound, the growth inhibition [2, 7] was 5%, the growth inhibition [2, 8] was 24% and the growth inhibition ([2]; at 50.0 µM) was 2.75%. The growth inhibition [3, 7] was 1%, the growth inhibition [3, 8] was 45% and the growth inhibition ([3]; at 50.0 µM) was 72.8% (active). The growth inhibition [4, 7] was 4%, the growth inhibition [4, 8] was 54% and the growth inhibition ([4]; at 50.0 µM) was 87.3% (active). It also gave a growth inhibition [5, 7] of 0%, a growth inhibition [5, 8] of 54% and a growth inhibition ([5]; at 50.0 µM) of 37%. The growth inhibition [6, 7] was 0%, the growth inhibition [6, 8] was 68% and the growth inhibition ([6]; at 50.0 µM) was 79% (active).
With `CC1=CC2CC(C)=C(CC[C@]3(C)CC[C@H]([C@@H](C)C(=O)O)OO3)C(C)(C)C2CC1` (some centres undefined) the growth inhibition [1, 7] was 41%, the growth inhibition [1, 8] was 98% (active) and the growth inhibition ([1]; at 50.0 µM) was 91.7% (active). For the same compound, the growth inhibition [2, 7] was 59%, the growth inhibition [2, 8] was 99% (active) and the growth inhibition ([2]; at 50.0 µM) was 93.8% (active). The growth inhibition [3, 7] was 69%, the growth inhibition [3, 8] was 99% (active) and the growth inhibition ([3]; at 50.0 µM) was 93% (active). For the same compound, the growth inhibition [4, 7] was 41%, the growth inhibition [4, 8] was 98% (active) and the growth inhibition ([4]; at 50.0 µM) was 91.2% (active). For the same compound, the growth inhibition [5, 7] was 52%, the growth inhibition [5, 8] was 98% (active) and the growth inhibition ([5]; at 50.0 µM) was 92.2% (active). The growth inhibition [6, 7] was 60%, the growth inhibition [6, 8] was 98% (active) and the growth inhibition ([6]; at 50.0 µM) was 91.4% (active).
`[Pt].c1ccc([PH+](c2ccccc2)c2ccccc2)cc1.c1ccc([PH+](c2ccccc2)c2ccccc2)cc1.c1ccc([PH+](c2ccccc2)c2ccccc2)cc1.c1ccc([PH+](c2ccccc2)c2ccccc2)cc1` showed a growth inhibition [1, 7] of 31%, a growth inhibition [1, 8] of 62% and a growth inhibition ([1]; at 50.0 µM) of 68.5%. The growth inhibition [2, 7] was 27%, the growth inhibition [2, 8] was 61% and the growth inhibition ([2]; at 50.0 µM) was 42.7%. The growth inhibition [3, 7] was 40%, the growth inhibition [3, 8] was 82% (active) and the growth inhibition ([3]; at 50.0 µM) was 62.3%. The growth inhibition [4, 7] was 49%, the growth inhibition [4, 8] was 55% and the growth inhibition ([4]; at 50.0 µM) was 64%. The growth inhibition [5, 7] was 42%, the growth inhibition [5, 8] was 54% and the growth inhibition ([5]; at 50.0 µM) was 62.5%. The growth inhibition [6, 7] was 27%, the growth inhibition [6, 8] was 86% (active) and the growth inhibition ([6]; at 50.0 µM) was 41.5%.
With `COc1cc(C2c3[nH]c4ccccc4c3[C@@H](Nc3ccc(C#N)cc3)[C@H]3COC(=O)N23)cc(OC)c1O` (some centres undefined) the growth inhibition [1, 7] was 19%, the growth inhibition [1, 8] was 95% (active) and the growth inhibition ([1]; at 50.0 µM) was 73.8% (active). For the same compound, the growth inhibition [2, 7] was 21%, the growth inhibition [2, 8] was 91% (active) and the growth inhibition ([2]; at 50.0 µM) was 77.3% (active). For the same compound, the growth inhibition [3, 7] was -15%, the growth inhibition [3, 8] was 61% and the growth inhibition ([3]; at 50.0 µM) was 58.8%. For the same compound, the growth inhibition [4, 7] was -3%, the growth inhibition [4, 8] was 57% and the growth inhibition ([4]; at 50.0 µM) was 71.4% (active). For the same compound, the growth inhibition [5, 7] was -23%, the growth inhibition [5, 8] was 70% (active) and the growth inhibition ([5]; at 50.0 µM) was 65.9%. For the same compound, the growth inhibition [6, 7] was 21%, the growth inhibition [6, 8] was 71% (active) and the growth inhibition ([6]; at 50.0 µM) was 50.8%.
For `c1cs[c]([Hg][c]2cccs2)c1`, the growth inhibition [1, 7] was 99% (active), the growth inhibition [1, 8] was 98% (active) and the growth inhibition ([1]; at 50.0 µM) was 99.7% (active). For the same compound, the growth inhibition [2, 7] was 99% (active), the growth inhibition [2, 8] was 76% (active) and the growth inhibition ([2]; at 50.0 µM) was 99.5% (active). For the same compound, the growth inhibition [3, 7] was 100% (active), the growth inhibition [3, 8] was 97% (active) and the growth inhibition ([3]; at 50.0 µM) was 99.6% (active). The growth inhibition [4, 7] was 97% (active), the growth inhibition [4, 8] was 97% (active) and the growth inhibition ([4]; at 50.0 µM) was 98% (active). For the same compound, the growth inhibition [5, 7] was 100% (active), the growth inhibition [5, 8] was 98% (active) and the growth inhibition ([5]; at 50.0 µM) was 99.5% (active). The growth inhibition [6, 7] was 99% (active), the growth inhibition [6, 8] was 95% (active) and the growth inhibition ([6]; at 50.0 µM) was 99.5% (active).
`CC[PH+](CC)CC[S-].CC[PH+](CC)CC[S-].[Au+].[Au+]` gave a growth inhibition [1, 7] of 5%, a growth inhibition [1, 8] of 13% and a growth inhibition ([1]; at 50.0 µM) of 46.4%. It also gave a growth inhibition [2, 7] of 14%, a growth inhibition [2, 8] of 18% and a growth inhibition ([2]; at 50.0 µM) of -0.55%. For the same compound, the growth inhibition [3, 7] was 12%, the growth inhibition [3, 8] was 23% and the growth inhibition ([3]; at 50.0 µM) was 11.2%. The growth inhibition [4, 7] was 4%, the growth inhibition [4, 8] was 6% and the growth inhibition ([4]; at 50.0 µM) was -12.4%. The growth inhibition [5, 7] was 14%, the growth inhibition [5, 8] was 7% and the growth inhibition ([5]; at 50.0 µM) was 8.1%. It also gave a growth inhibition [6, 7] of 55%, a growth inhibition [6, 8] of 15% and a growth inhibition ([6]; at 50.0 µM) of -35.8%.
For `C1OCC2[CH2][Hg][S][Hg][CH2]C1O2`, the growth inhibition [1, 7] was 29%, the growth inhibition [1, 8] was 95% (active) and the growth inhibition ([1]; at 50.0 µM) was 92.8% (active). For the same compound, the growth inhibition [2, 7] was 34%, the growth inhibition [2, 8] was 97% (active) and the growth inhibition ([2]; at 50.0 µM) was 94.8% (active). The growth inhibition [3, 7] was 67%, the growth inhibition [3, 8] was 98% (active) and the growth inhibition ([3]; at 50.0 µM) was 95.5% (active). For the same compound, the growth inhibition [4, 7] was 19%, the growth inhibition [4, 8] was 95% (active) and the growth inhibition ([4]; at 50.0 µM) was 92.6% (active). For the same compound, the growth inhibition [5, 7] was 20%, the growth inhibition [5, 8] was 96% (active) and the growth inhibition ([5]; at 50.0 µM) was 95.2% (active). For the same compound, the growth inhibition [6, 7] was 36%, the growth inhibition [6, 8] was 94% (active) and the growth inhibition ([6]; at 50.0 µM) was 91.3% (active).
With `CC[S+](C)c1ccc(-c2c3nc(c(-c4ccc([S+](C)CC)cc4)c4ccc([nH]4)c(-c4ccc([S+](C)CC)cc4)c4nc(c(-c5ccc([S+](C)CC)cc5)c5ccc2[nH]5)C=C4)C=C3)cc1` (centres undefined) the growth inhibition [1, 7] was 95% (active), the growth inhibition [1, 8] was 95% (active) and the growth inhibition ([1]; at 50.0 µM) was 86.8% (active). The growth inhibition [2, 7] was 98% (active), the growth inhibition [2, 8] was 97% (active) and the growth inhibition ([2]; at 50.0 µM) was 90.7% (active). For the same compound, the growth inhibition [3, 7] was 73% (active), the growth inhibition [3, 8] was 97% (active) and the growth inhibition ([3]; at 50.0 µM) was 91.8% (active). For the same compound, the growth inhibition [4, 7] was 56%, the growth inhibition [4, 8] was 96% (active) and the growth inhibition ([4]; at 50.0 µM) was 89.5% (active). For the same compound, the growth inhibition [5, 7] was 94% (active), the growth inhibition [5, 8] was 96% (active) and the growth inhibition ([5]; at 50.0 µM) was 89% (active). The growth inhibition [6, 7] was 96% (active), the growth inhibition [6, 8] was 95% (active) and the growth inhibition ([6]; at 50.0 µM) was 88.5% (active).

Source: PubChem BioAssay (NCI)
